HCMV inh: blocks human cytomegalovirus replication. activity change, negative = inhibition, % at 57.5 µM. HFF cells, HCMV-luciferase reporter, 72 h; active compounds read low. AID 1259415. 410,000 compounds, 4.5% hits; in the data active = activity change below about -60%; inconclusive = no clear call, values can overlap the other calls; inactive = above about -39%; note: % is set by controls: 0 for no effect and ±100 for the full control effect
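Two compound doses tested in HFFs infected with HCMV-luciferase, MOI 1 PFU/cell, 72 h at 37C. Lysate luminescence read with OneGlo; data normalized against buffer-only and 10uM Salinomycin inhibitor controls.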
Sm TGR inh: blocks Schistosoma mansoni thioredoxin glutathione reductase | 360,000 compounds, 3% hits | Potency, µM (highest dose often 114 µM), inactives show top-dose activity change, negative = inhibition, actives largely listed as inhibitors | purified TGR, DTNB reduction, TNB absorbance 405 nm | Q962Y6; note: potency is the fitted concentration of half-maximal effect; % is set by controls: 0 for no effect and ±100 for the full control effect; nearly all actives have a fitted effect of over 60% in size
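Kinetic colorimetric format: TGR-catalysed, NADPH-driven DTNB reduction monitored via TNB absorbance. Enzyme dispensed at 20 nM; compound exposure 15 min at room temperature before reaction start.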
SARS PLpro yeast: inhibitors of SARS-CoV papain-like protease in yeast | S. cerevisiae expressing SARS-CoV PLpro, growth rescue | 330,000 compounds, 0.19% hits | AID 485353 | Potency, µM (top dose mostly 32.9 µM), for inactives: top-dose activity, positive = growth rescue, most hits filed as activators; calls by dose curve; note: potency is the fitted concentration of half-maximal effect; 0% is about no effect; nearly all actives have a fitted effect of over 55% in size
Pf growth 96h: P. falciparum growth inhibition at 96 hour, primary screen for plastid delayed-death inhibitors | 320,000 compounds, 6.9% hits | Potency, µM (series often up to 28.7 µM), inactives show at the top dose activity change, negative = inhibition, most hits filed as inhibitors | AID 504834 | P. falciparum luciferase reporter growth, 96 h; note: potency is the fitted concentration of half-maximal effect; % is set by controls: 0 for no effect and ±100 for the full control effect
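Two-generation exposure (96 h) targets delayed-death phenotype. Reporter parasites carrying integrated firefly luciferase, in red cells at 2% hematocrit and 0.05% parasitemia final, kept at 37 C, 5% CO2; luminescence loss indicates inhibition.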
HCV inh: HCV inhibition. AID 651820. Potency, µM (series often up to 41.8 µM), without a hit: at the top dose activity change, negative = inhibition, actives largely listed as inhibitors. 340,000 compounds, 3.4% hits. Huh7.5.1 HCVcc-Cre infection, luciferase reporter, 44 h; note: potency is the fitted concentration of half-maximal effect; % is set by controls: 0 for no effect and ±100 for the full control effect
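Cells seeded at 1,000/well and cultured 4 h, then compounds added followed by HCVcc-Cre virus (~0.5 moi). After 44 h further culture, luciferase substrate was added, plates held 15 min at room temperature, and luminescence read for 15 sec.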
Pf growth 48h: inhibits P. falciparum growth in the first generation, 48 h | Potency, µM (highest dose often 28.7 µM), inactives show at the highest dose activity change, negative = inhibition, usual class: inhibitors | 310,000 compounds, 5.9% hits | P. falciparum luciferase growth in erythrocytes, 48 h; note: potency is the fitted concentration of half-maximal effect; % is set by controls: 0 for no effect and ±100 for the full control effect
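Erythrocytes infected with P. falciparum carrying an integrated firefly luciferase reporter (2% hematocrit, 0.1% parasitemia final) were exposed to compounds in RPMI 1640 with 0.5% Albumax at 37 C, 5% CO2. Growth inhibition was scored as reduced luminescence.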
An asterisk follows results filed as active; ? = inconclusive; nt = not tested or not shown; ! = not active in a repeat. Only some compounds are listed: those with a hit (about 15% of all), similar ones and a draw of the others. Unless noted, calls come from the whole dose curve; as a rule, active = well fitted curve in the direction sought with a large enough effect; inconclusive = small, poorly fitted or top-dose-only effect, or another doubt; inactive = no such curve, though single readings can be large; an effect the other way counts as inactive or inconclusive.

SMILES	HCMV inh	Sm TGR inh	SARS PLpro yeast	Pf growth 96h	HCV inh	Pf growth 48h
CCOC(=O)C1=C(COC(=O)c2ccc(Cl)nc2)NC(=O)NC1C (centres undefined)	-30	nt	nt	nt	-3%	nt
Cc1ccc(NCc2cccn2-c2nnc(N3CCC(C(=O)NCCc4ccc(Cl)cc4)CC3)s2)cc1	?	4%	nt	nt	nt	nt
CC(C)COCc1ccc(O)c2ncccc12	?	16µM*	-1%	8%	2.8µM*	?
O=C(COC(=O)c1nc(Cl)ccc1Cl)NNC(=O)c1cccs1	-19	-5%	5%	22%	1%	16%
NC(=O)[C@@H]1CCCN1C(=O)c1ccc2nc(Cc3cccc(Cl)c3)oc2c1	-35	-12%	-5%	10µM*	-2%	2%
CC(=O)NCCNC(=O)C1(C)Cc2c(-c3ccc(NC(C)=O)cc3)ccnc2O1 (centres undefined)	10	nt	nt	nt	nt	nt
CCN(CC(=O)Nc1ccc(NC(C)=O)cc1)C(=O)c1ccc(Sc2nncn2C)c([N+](=O)[O-])c1	-26	nt	nt	nt	nt	nt
O=C(O)C1(c2ccccc2)CCN(S(=O)(=O)c2ccc(Br)cc2)CC1	?	89µM*	12%	?	1%	-15%
CCN(CC(=O)Nc1ccccc1OC)C(=O)c1ccc(NS(=O)(=O)c2ccc(C(C)=O)cc2)cc1	29	-21%	-7%	1%	8%	13%
CCOC(=O)c1nc(Nc2ccc(N3CCC(C)CC3)cc2)c2ccccc2n1	6	-18%	-1%	33%	-5%	?
CCOC(=O)c1noc2ncn(Cc3ccc([N+](=O)[O-])cc3)c(=O)c12	14	5%	nt	nt	nt	nt
O=C1CC(c2ccccc2Cl)CC(O)=C1C=Nc1ccccc1 (centres undefined)	-73*	-5%	-12%	-7%	4%	2%
COc1ccc(NC(=O)Cn2nnc(C(=O)NCCc3ccccc3)c2N)cc1	-64*!	-12%	0%	?	-6%	-6%
Cc1cc(C(=O)Nc2ccccc2)c2ccccc2n1	38	18%	3%	13µM*	-1%	11%
COCCCNCCCCOc1ccc(OCc2ccccc2)cc1	?	nt	0%	-4%	11µM*	?
CN(C)c1ccc(-n2cccc2/C=C/[N+](=O)[O-])cc1	81	-11%	-15%	1%	10µM*	?
O=C(NCC(=O)N(Cc1cccs1)C(C(=O)NC1CCCCC1)c1ccncc1)c1ccco1 (centres undefined)	-15	45µM*	18%	5.9µM*	7%	?
NC(=O)CC(NC(=O)Cc1ccc(Br)cc1)c1ccc(N2CCC(Cc3ccccc3)CC2)c([N+](=O)[O-])c1 (centres undefined)	-15	5%	0%	3%	-1%	?
COc1ccc(NC(=O)CSc2nc3sc4c(c3c(=O)n2-c2ccc(OC)cc2)CCN(C)C4)cc1	8	6%	-8%	?	?	?
CC(C)NC(=O)c1ccc(Cn2c(SCC(N)=O)nc3ccccc3c2=O)cc1	-9	3%	nt	nt	nt	nt
CCOC(=O)[C@H](C)N1[C@H](C)[C@H](c2ccccc2)Oc2ccc(Cl)cc2S1(=O)=O	-12	nt	nt	nt	19%	nt
Cn1c(C(=O)NCc2cccc(Cl)c2)cc2oc3ccccc3c21	-64*	24%	nt	nt	nt	nt
O=C(NCc1ccco1)C1(S(=O)(=O)c2ccccc2)CC=CC1	-25	0%	3%	0%	0%	34%
CCn1cc(C(=O)NCc2cccc(F)c2)c(=O)c2cc(F)c(N3CCN(C(=O)c4ccco4)CC3)cc21	-86*	-16%	10%	2.1µM*	?	nt
NC(=O)c1ccccc1NC(=O)C1CCCO1 (centres undefined)	46	-2%	8%	10µM*	24%	1%
SMILES	HCMV inh	Sm TGR inh	SARS PLpro yeast	Pf growth 96h	HCV inh	Pf growth 48h
O=C(c1ccc(NS(=O)(=O)c2cccc(F)c2)cc1)N1CCCCC1	-73*	2%	-4%	28%	-6%	0%
CCN1CCN(S(=O)(=O)CC2(C)C3CCC2(C)C(=O)C3Br)CC1 (centres undefined)	17	-26%	4%	-15%	31%	11%
O=C(CCc1nnc(COc2ccccc2)o1)NCc1ccc(Cl)s1	-18	0%	0%	15µM*	-18%	59%
COCCn1nnnc1C(c1ccc(C(F)(F)F)cc1)N1CCOCC1 (centres undefined)	12	5%	-6%	63%	19%	-12%
Cc1ccc(C(=O)N2CCCC(Nc3ccc(F)cc3)C2)cc1C (centres undefined)	-12	79µM*	8%	0%	7%	?
COc1ccc(/C=N/NC(=O)c2ccoc2C)cc1CN1CCN(c2ccc(F)cc2)CC1	6	-2%	0%	?	?	9.3µM*
CN(C)C(CNC(=O)c1ccc(NS(=O)(=O)c2ccc(F)c(F)c2)cc1)c1ccccc1 (centres undefined)	-10	-1%	13%	-3%	9%	?
O=C(N/N=C\c1cccnc1)c1ccccc1O	161	-24%	2%	-2%	11%	3%
C#CC[N+](CC)(CC)CC#Cc1ccccc1	20	-2%	2%	?	-14%	?
CCC[C@@H]1CCCO[C@@](C(=O)NCc2cc(C)n(C)n2)(C(F)(F)F)C1	-2	nt	nt	nt	34%	nt
CCS(=O)(=O)Nc1c(C(=O)O)[nH]c2ccccc12	-108*	?	-2%	12µM*	0%	-5%
Cc1ccc(-c2oc3ncnc(N)c3c2-c2ccc(C)cc2)cc1	-36	-9%	24%	10%	?	7.4µM*
CCOC(=O)c1sc(NC(=O)c2cc(-c3ccc(F)cc3)on2)c(C(=O)OCC)c1C	14	2%	nt	nt	nt	nt
O=C(CN1CCC(C(O)(c2ccccc2)c2ccccc2)CC1)Nc1cc(Cl)ccc1Cl	55	13%	9%	130%	-19%	?
O=C(CCCn1c(=O)[nH]c2ccsc2c1=O)Nc1ccc(F)cc1	?	2%	4%	5%	6%	16%

Assay outcomes (PubChem BioAssay)
